Most compounds without a hit are left out; they make up all but 2.3% or so of the library.
CHRM1 agonist – human M1 muscarinic receptor agonists, primary screen, Fluo-8 calcium fluorescence, CHO-K1 cells, HTS; Muscarinic acetylcholine receptor M1 (Homo sapiens), P11229; activation, % at 3 µM; hit rate 0.33% among 360,000; CHO-K1 hM1, agonist mode; 0% DMSO, 100% acetylcholine EC100;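 active = activation above the run's mean compound activation plus 3 SD, cut at about 16% in these data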;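 note: peak over basal fluorescence ratio within a 140 s kinetic read after compound addition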
Target sequence (P11229 whole entry, looked up): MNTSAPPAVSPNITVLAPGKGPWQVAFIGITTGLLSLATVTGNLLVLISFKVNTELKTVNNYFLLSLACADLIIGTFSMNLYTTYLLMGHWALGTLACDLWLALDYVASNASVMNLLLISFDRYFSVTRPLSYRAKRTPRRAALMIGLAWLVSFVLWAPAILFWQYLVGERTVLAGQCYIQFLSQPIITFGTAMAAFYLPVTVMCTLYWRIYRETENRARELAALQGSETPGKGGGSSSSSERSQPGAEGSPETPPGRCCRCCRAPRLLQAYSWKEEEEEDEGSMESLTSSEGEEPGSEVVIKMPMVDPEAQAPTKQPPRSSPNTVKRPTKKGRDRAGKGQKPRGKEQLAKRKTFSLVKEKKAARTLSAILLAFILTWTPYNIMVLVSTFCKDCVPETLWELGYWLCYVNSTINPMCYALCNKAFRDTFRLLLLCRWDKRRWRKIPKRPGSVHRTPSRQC
CHRM1 antagonist – human M1 muscarinic receptor antagonists, primary screen, CHO-K1 cells, Fluo-8 calcium fluorescence, 1536-well. Muscarinic acetylcholine receptor M1 (Homo sapiens), P11229. CHO-K1 hM1, ACh EC80 antagonist. inhibition, % at 3 µM. hit rate 1.3% among 360,000. AID 588852, 2011;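 active = percent inhibition above its own plate's cutoff, namely the mean of that plate's compound wells plus 3 SD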;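 note: peak over basal fluorescence ratio during 140 s after agonist addition; 0% = ACh EC80 plus DMSO and 100% = DMSO alone without agonist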
CHO-K1 Ca antag – M1 antagonist counterscreen hit in parental CHO-K1 cells; ATP-induced calcium, Fluo-8 fluorescence; inhibition, % at 3 µM; hit rate 0.6% among 360,000;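 active = inhibition above a per-plate cutoff, the plate's mean sample inhibition plus 3 SD, cut at about 24% in these data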;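 note: 0% = DMSO plus EC80 ATP and 100% = DMSO alone without ATP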
CHO-K1 Ca PAM – nonselective calcium activators in parental CHO-K1 cells, primary screen, counter-screen for M1 PAM project, cell-based, Fluo-8 calcium fluorescence, full deck, 1536-well | ATP EC20; 0% at ATP EC20, 100% at ATP max | activation, % at 3 µM | hit rate 0.02% among 360,000;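 active = activation above the run cutoff, the mean activation of all test compounds plus 3 SD, cut at about 40% in these data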;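 note: peak over basal fluorescence ratio in a 140 s read after ATP addition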
M1 PAM – human M1 muscarinic receptor positive allosteric modulators, primary screen, CHO-K1 cells, Fluo-8 calcium fluorescence, 1536-well | AID 588819, 2011 | hit rate 0.088% among 360,000 | CHO-K1 hM1, ACh EC20; 0% = ACh EC20, 100% = maximal ACh | activation, % at 3 µM; in the data active = activation above about 19%, passing the limit was not always enough
M1 ag parental – counter-screen for M1 agonists: effect in parental CHO-K1 cells. Fluo-8 calcium fluorescence; scaled to maximal ATP response, vehicle zero. activation, % at 3 µM. hit rate 0.48% among 360,000. AID 602248, 2012; in the data active = activation above about 15%;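 note: untransfected CHO-K1 host cells lacking M1 receptor as counterscreen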
Active calls of the source: *.

SMILES	CHRM1 agonist	CHRM1 antagonist	CHO-K1 Ca antag	CHO-K1 Ca PAM	M1 PAM	M1 ag parental
CC1CC(C)(C)CC2(C1)NC(=O)N(CC(=O)N1CCN(S(=O)(=O)c3cccc(Cl)c3Cl)CC1)C2=O (centres undefined)	-6	45*	12	-15	-20	0
C[C@H](CO)N1C[C@H](C)[C@@H](CN(C)S(=O)(=O)c2cccs2)Oc2ccc(NC(=O)Nc3ccc4c(c3)OCO4)cc2C1=O	-11	41*	-7	-7	-23	0
O=C(Nc1cc(Sc2ccccn2)cc([N+](=O)[O-])c1)c1ccc([N+](=O)[O-])cc1	2	24*	-4	14	-16	3
COc1ccccc1C(CNC(=O)c1cccc(S(=O)(=O)Nc2ccc(C)cc2)c1)N1CCCC1 (centres undefined)	-7	78*	-1	18	-23	3
CCCC#Cc1cnc2c(c1)C(=O)N([C@H](C)CO)C[C@H](C)[C@@H](CN(C)C(=O)CCN1CCCCC1)O2	-11	45*	-1	1	-25	0
Cc1cc(C)c(C)c(S(=O)(=O)NCCCN2CCCC2=O)c1C	-4	-12	-11	14	9	2
C#CC[N+]1(CC#Cc2ccccc2)CCOCC1	-6	-21	16	-5	9	-1
Cc1ccccc1NC(=O)C1CCCN(S(=O)(=O)c2ccc3c(c2)C(C)(C)C(=O)N3C)C1 (centres undefined)	-2	-1	30*	-3	1	0
O=C(c1cc(COc2cccc3cnccc23)on1)N1CCCC(CCCO)C1 (centres undefined)	4	48*	22	-28	-15	22*
Cc1cccc(NC(=S)NNC(=O)c2cc3c(s2)CCC(C)C3)c1C (centres undefined)	-5	-7	1	1	11	1
C=CCNc1nc2c(c(=O)n(C)c(=O)n2C)n1CC	-1	0	31*	-9	7	1
O=C(CC[C@H]1O[C@@H](n2ccc(=O)[nH]c2=O)[C@H](O)[C@@H]1O)N[C@H](Cc1ccccc1)C(=O)NCc1ccc2c(c1)OCO2	-3	-4	15	11	3	0
O=C(CCNC(=O)c1ccccc1Cl)NCC(c1ccco1)N1CCCC1 (centres undefined)	-7	-10	-2	8	10	1
COCc1cc(CN2CCCC(C(=O)Nc3cccc(-n4cnnn4)c3)C2)ccc1OC (centres undefined)	-6	-13	-11	23	6	2
Cc1cc(C)[n+](-c2ccc(C(C)C)cc2)c2[nH]c(=O)[nH]c(=O)c12	-10	55*	2	21	-22	5
CC(C)Oc1ccccc1OCCN(C)C	-13	-4	-9	24	11	0
N#Cc1ccc(NC(=O)Cn2cnc(S(=O)(=O)N3CCc4ccccc43)c2)cc1	-1	-4	-19	13	0	1
Cc1ccc(C)c(N2CCN(C(=O)CCS(=O)(=O)c3ccc4c(c3)NC(=O)CO4)CC2)c1	6	22	-3	3	-10	17*
CCOC(=O)C1CCCN(Cc2c(C(=O)N3CCCCC3)nc3c(C)cccn23)C1 (centres undefined)	10	-5	-18	11	4	4
Cc1cc(N2C(=O)C3C4CC(c5ccccc5)C(C4)C3C2=O)no1 (centres undefined)	-4	-9	0	18	9	1
COc1ccc(C(CNC(=O)Cc2c(F)cccc2Cl)N2CCCCC2)cc1 (centres undefined)	-7	68*	-10	8	-26	4
Cc1cc(OCC(=O)OCC(=O)N(C)Cc2ccccc2C)ccc1Cl	-1	-8	-14	-7	11	2
CCCCC1(COC(=O)CCC(=O)O)C(=O)N(c2ccccc2)N(c2ccccc2)C1=O	-3	-24	-13	26	1	0
Cc1c(/C=N/NC(=O)c2sc3ccccc3c2Cl)cnn1C	-1	-7	26*	3	6	0
O=S(=O)(NCc1ccccc1)NCc1cccc(C(F)(F)F)c1	-10	-4	-5	13	8	0
SMILES	CHRM1 agonist	CHRM1 antagonist	CHO-K1 Ca antag	CHO-K1 Ca PAM	M1 PAM	M1 ag parental
CCOc1ccc(CCNC(=O)C2CCCN(c3ncnc4c3nc3n4CCCCC3)C2)cc1 (centres undefined)	-6	-14	-19	29	5	0
COc1ccccc1Nc1nc(N)nc(CN2CCN(Cc3ccc4c(c3)OCO4)CC2)n1	-6	11	2	-17	-6	-1
O=C(NCC1CCCO1)Nc1ccc(Cl)cc1 (centres undefined)	-3	-12	-3	18	8	1
CC(C)=N/N=C(\c1cccc([N+](=O)[O-])c1)C12CN3CN(CN(C3)C1)C2	15	62*	-14	25	-21	1
CCCN(CC(=O)Nc1cc(C)on1)CC(=O)Nc1ccccc1C	-3	4	-9	-1	1	1
COc1cccc(CNC(=O)c2ccc(CS(=O)Cc3ccc(C)cc3)o2)c1 (centres undefined)	-2	19	7	-13	7	1
O=C(Cn1ccc([N+](=O)[O-])n1)NCc1nc2ccccc2[nH]1	-5	7	0	18	3	17*
CCC(=O)c1cn(CC(=O)Nc2ccccc2)c2ccccc12	-1	7	25*	-5	4	0
CCOC(=O)C1CCN(C(=O)CN2C(=O)c3cccnc3Oc3ccccc32)CC1	0	-11	-9	-9	9	0
O=C(Nc1nnc(-c2ccccc2)o1)c1nc2ccccc2s1	66*	-2	-12	26	-9	8
C=CCNc1nc2c(c(=O)n(C)c(=O)n2C)n1CCCCCC	-3	16	12	2	-1	2
Cc1ccc(S(=O)(=O)N2CCN(c3ncnc4sccc34)CC2)cc1	1	30*	16	-15	-9	14
CC(C)N(CC#CCC1(O)c2ccccc2-c2ccccc21)CCO	-11	4	-18	6	-5	0
CCCN1CCN(CCCNC(=O)c2cc3c(=O)[nH]c4ccccc4c3s2)CC1	21*	12	-9	10	-7	0
O=C(c1ccc2c3c(cccc13)CC2)C1CCCN(Cc2ccncc2)C1 (centres undefined)	-5	5	2	-14	-10	6
O=C(c1cccc(C(F)(F)F)c1)C1CCCN(Cc2ccc(OCCO)cc2)C1 (centres undefined)	-14	66*	7	0	-32	23*
CCCCNC(=O)c1ccc2c(c1)N(CC)C(=O)c1ccccc1S2(=O)=O	-4	33*	9	11	-18	5
CCOC(=O)c1ccc(NC(=O)c2ccc(CN3CCc4ccccc4C3)cc2)cc1	-5	30	-8	15	-25	5

Screening data from PubChem BioAssay.
